# USP28 block – inhibitors of human USP28 deubiquitinase. actives 3% (n = 47,000). inhibition, % at 25 µM. purified USP28, Ub-rhodamine cleavage fluorescence, 30 min. Q96RU2. AID 1645857
# USP30 block – blocks human USP30 ubiquitin-rhodamine cleavage; inhibition, % at 25 µM; actives 5.3% (n = 47,000); Q70CQ3; purified USP30, Ub-rhodamine cleavage fluorescence
# OTUD3 inh – blocks human OTUD3 ubiquitin-rhodamine cleavage | purified OTUD3, Ub-rhodamine fluorescence, 2 h | inhibition, % at 25 µM | actives 0.7% (n = 47,000) | AID 1645858
# Target sequence (Q5T2D3 whole entry, looked up): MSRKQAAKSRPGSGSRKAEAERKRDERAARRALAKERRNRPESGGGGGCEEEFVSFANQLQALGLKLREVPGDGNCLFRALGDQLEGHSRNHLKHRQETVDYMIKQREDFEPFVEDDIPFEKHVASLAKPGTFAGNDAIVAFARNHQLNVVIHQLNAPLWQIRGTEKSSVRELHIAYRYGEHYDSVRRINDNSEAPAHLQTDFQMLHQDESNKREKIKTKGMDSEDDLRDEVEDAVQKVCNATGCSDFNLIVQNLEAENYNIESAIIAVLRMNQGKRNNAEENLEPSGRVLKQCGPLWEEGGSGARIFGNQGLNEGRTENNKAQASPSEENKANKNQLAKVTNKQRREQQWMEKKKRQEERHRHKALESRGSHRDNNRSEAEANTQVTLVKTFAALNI
# USP17 block – blocks human USP17 ubiquitin-rhodamine cleavage | purified USP17, Ub-rhodamine cleavage fluorescence, 3 h | inhibition, % at 50 µM | actives 6.5% (n = 47,000) | AID 1645855 | A8MUK1
# Active calls of the source: *. Only some compounds are listed: those with a hit (about 12% of all), similar ones and a draw of the others. No stated cut-off is given here; in the data, active means inhibition above about 30%; inactive means the rest.
SMILES,USP28 block,USP30 block,OTUD3 inh,USP17 block
COc1ccc(C2SCC(=O)Nc3c2c(C)nn3-c2nc(C)cc(C)n2)cc1 (centres undefined),-15,-15,-4,-13
Cc1nc(CO[C@H]2CN(Cc3c(C)noc3C)[C@@H]3COC[C@H]23)cs1,-7,-14,-1,-14
C[C@H]1NCCc2c1[nH]c1ccccc21,-25,-81,-20,-27
CN1CCCC[C@@H]2N(C(=O)Cn3ccc(=O)[nH]c3=O)CCC[C@@]21C,11,31*,15,12
COCC(O)C1OC(=O)C(O)CC2C=CC3C4OC2(/C(C)=C\C1C)C3C(O)C(COC)C4OC(=O)c1ccc[nH]1 (centres undefined),9,38*,11,0
Cc1cc(C)nc(-n2nc(C)c3c2NC(=O)CSC3c2ccc(O)cc2)n1 (centres undefined),-21,-35,-8,-42
O=C(NCC1CCC1)C1=NOC2(CCNCC2)C1,-3,5,-2,-46
CC1CC[C@@]2(NC1)O[C@H]1C[C@H]3[C@@H]4CC=C5C[C@@H](O)CC[C@]5(C)[C@H]4CC[C@]3(C)[C@H]1[C@@H]2C (some centres undefined),31*,38*,14,52*
Nc1ncnc2c1ncn2C1OC(COC2C(CO)OC(OC(C(=O)O)C(O)C(OP(=O)(O)O)C(O)C(=O)O)C(O)C2O)C(O)C1O (centres undefined),9,17,16,15
CCCC12CN3CC(C)(CN(C1)C3(C)C)C2=O,-4,2,0,0
CC1=CC(=O)C2=C(C)C[C@H](O)C3[C@H](C)C(=O)O[C@@H]3[C@@H]12 (some centres undefined),11,6,9,7
COc1ccc2c(c1)c(C(=O)NC(C)C(C)C)c(C)n2C1CC1 (centres undefined),-1,-5,0,-6
CC(C)=CCCC1(C)C=Cc2c(O)c3c(c(CC=C(C)C)c2O1)O[C@]12C(=C[C@@H]4CC1C(C)(C)O[C@@]2(C/C=C(/C)C(=O)O)C4=O)C3=O (some centres undefined),90*,37*,77*,82*
O=C(CNC(=O)c1ccccc1Br)Nc1ccc(Br)cc1C(=O)c1ccccc1,14,43*,15,22
COc1c(Cl)ccc2c(=O)c3c(oc12)C1=C2[C@@H](OCO1)[C@@H](OC)c1cc4c(c(O)c1[C@@]2(O)[C@H]3O)C(=O)N(C)[C@H](OC)[C@@H]4O,43*,60*,32*,12
COC(=O)[C@]1(O)O[C@@]2(C(=O)OC)c3c(oc4cc(C)cc(O)c4c3=O)[C@H]3c4c(oc5cc(C)cc(O)c5c4=O)C[C@H]1[C@H]32,29,-8,32*,53*
O=C1CSC(c2ccc(F)cc2)c2c(n(C3CCCCCC3)[nH]c2=O)N1 (centres undefined),11,30*,8,17
CO[C@H]1/C=C/C=C\C=C\C[C@H](OC(=O)[C@@H](C)NC(=O)C2CCCCC2)[C@H](C)[C@@H](O)/C(C)=C\CCc2cc(O)cc(c2O)NC(=O)C1,-7,-36,-6,33*
COc1cccc2c1NC(=O)C21CCN(C(=O)Nc2cccc3ccccc23)CC1,23,20,16,92*
Cc1cnc(N2CCOC3(COCCN(CCN(C)C)C3)C2)nc1 (centres undefined),9,9,6,-8
CN1CC2(c3ccccc3)CN(C)CC(c3ccccc3)(C1)C2=O,12,28,4,14
COc1ccc(C2SCC(=O)Nc3c2c(=O)[nH]n3C2CCCCC2)cc1 (centres undefined),4,11,4,68*
Cc1cccc(COc2ccc(C3SCC(=O)Nc4n[nH]c(C)c43)cc2)c1 (centres undefined),13,21,13,56*
CC(C)n1[nH]c(=O)c2c1NC(=O)CSC2c1ccc(OCc2ccccc2)cc1 (centres undefined),0,3,1,12
CC(C)=C1CCC23COC(C2)C(O)(C(=O)O)CCC13 (centres undefined),4,-10,2,1
Cc1c(Cl)cccc1NC(=O)CCc1nc(C2=CCN(C)CC2)no1,-11,-39,-16,-12
CCCCCCC(O)CCCCCC/C=C/[C@H](O)[C@@H](OC(C)=O)[C@H](O)[C@H](N)C(=O)O (some centres undefined),-3,-24,-14,35*
